A selection: hits, their analogues and other compounds. The true share with any hit is near 12%.
Cycloheximide cs = affects cycloheximide protein synthesis inhibition readout, counter-screen | cell reporter, cycloheximide protein synthesis inhibition counterscreen | max response, % | actives 12% (n = 300,000) | AID 2314; in the data active = max response mostly above about 13%, no sharp cut-off; inactive = mostly below about 14%; also: read at 38.3 µM for the half of the compounds with a filed dose; 0% is about no effect
Shiga inhibitor = inhibitors of Shiga toxin in Vero cells. Vero cells, Shiga toxin protein synthesis inhibition reporter. inhibition, % at 38.7 µM. actives 9.2% (n = 290,000). AID 2315; in the data active = inhibition mostly above about 28%, no sharp cut-off; inactive = mostly below about 43%; also: 0% is about no effect
Marburg entry inh = inhibitors of Marburg virus binding or cell entry | Marburg virus pseudotyped entry inhibition, cell reporter | Potency, µM (doses to about 37.8 µM), for inactives: at the top dose activity change, negative = inhibition, usual class: inhibitors | actives 1.8% (n = 300,000); calls by dose curve; tested in HEK293 cells; also: potency is read from the fitted curve at half-maximal effect; % is scaled to controls: 0 for no effect and ±100 for the full control effect
Lassa entry inh = blocks Lassa virus binding to or entry into cells; Lassa virus pseudotype entry inhibition, cell reporter; Potency, µM (top dose mostly 37.9 µM), for the others: at the top dose activity change, negative = inhibition, most hits filed as inhibitors; actives 1.2% (n = 300,000); AID 540256; calls by dose curve; tested in HEK293 cells; also: potency is read from the fitted curve at half-maximal effect; % is scaled to controls: 0 for no effect and ±100 for the full control effect; nearly all actives have a fitted effect of over 50% in size
Starred values were filed as active, the others as inactive; i = inactive; u = inconclusive; x = not tested or not shown; + = active, no number; [ ] = another dose, or the depositor's remark.

SMILES	Cycloheximide cs	Shiga inhibitor	Marburg entry inh	Lassa entry inh
CS(=O)(=O)NCCSc1nnnn1-c1ccccc1	-1	1	u	4%
COc1ccc2c(c1)C(=O)/C(=C/C=C/c1ccccc1)CC2	21*	+	1%	-3%
CCc1ccc2nc(N3CCN(C)CC3)c(C#N)cc2c1	22*	17*	-21%[46.1 µM]	9%
Fc1ccc(Nc2nc(-c3cccc(Cl)c3)c3c(n2)-c2ccccc2OC3)cc1	x	x	-1%[46.1 µM]	15%[46.1 µM]
Oc1ccc(CN2CCCc3ccccc32)c2cccnc12	-2	14	u	4.5µM*
CC[n+]1c(/C=C/c2ccc(OC)c(OC)c2)ccc2ccccc21	26*	116*	x	x
COc1cccc(CN(C)Cc2c(O)ccc3ccccc23)c1	26	24*	-10%[46.1 µM]	-34%[46.1 µM]
O=C(NC(=S)NC1CCN(Cc2ccccc2)CC1)c1ccc(F)cc1	-4	-5	x	x
COc1ccc(NC(=O)COc2ccccc2)cc1Cl	13	x	23%	21%
Cc1ccc2cc(CN(Cc3ccccc3)Cc3nnnn3C3CCCC3)c(=O)[nH]c2c1	3	22	u	-16%
O=C(CNC(=O)c1ccc2c(c1)OCO2)N/N=C/c1cc(Br)ccc1O	-1	-19	11µM*	u
COc1ccccc1OC(=O)CCc1nc2ccccc2s1	25	36	22%	-2%
O=C1N=C(N2CCOCC2)SC1=C1CCCCC1	75*	81*	u	16%
CCc1ccccc1N(CC(=O)Nc1cccnc1)S(=O)(=O)c1ccccc1	-1	-13	-1%	-1%
COc1ccc(CCNc2ncnc3c2oc2ccccc23)cc1OC	-1	-4	u	u
Cc1ccc(CCSc2ccc(C(C)C)cc2)cn1	9.2*	30*	-7%	u
CC(C)(C)c1ccccc1N=Cc1ccc2ccccc2n1	-1	-6	-7%	-2%
Cc1ccccc1NC(=O)COC(=O)c1ccc(S(C)(=O)=O)c([N+](=O)[O-])c1	14*	11	9.2µM*	21µM*
COc1ccccc1C/C(N)=N/OC(=O)c1cccc([N+](=O)[O-])c1	5	47	u	-1%
COc1cc2c(cc1OC)C1O[C@](CCCCN3C(=O)c4ccccc4C3=O)(C2)OC2=C1C(=O)CC(C)(C)C2	-2	i	-9%[14.2 µM]	x
Cc1cc(/C(N)=N/OC(=O)Nc2ccc(Cl)cc2)no1	27*	55*	-1%[46.1 µM]	12%
c1ccc(C2=NNC(c3ccco3)=Nc3ccccc32)cc1	17*	23	x	x
CC(=O)c1ccc(Nc2nc(-c3cccnc3)cs2)cc1	22*	20	u	u
CC(Cc1cccs1)NC(=O)CCCn1nnnc1CN1CCOCC1 (centres undefined)	-3	-37	-1%	10%
S=C(Nc1cc(Cl)cc(Cl)c1)NC1CCN(Cc2ccccc2)CC1	-2	-6	x	x
SMILES	Cycloheximide cs	Shiga inhibitor	Marburg entry inh	Lassa entry inh
O=C(CSc1nnc(-c2cc3ccccc3cc2O)n1Cc1ccco1)c1ccc(F)cc1	-5	-9	u	23µM*
Cc1ccccc1NC(=O)c1cc(=O)c2ccccc2o1	16	30	18%	-7%
COc1ccc(NC(=O)NC2CCCCCCC2)cc1	45*	61*	x	x
O=C(Nc1ccc(F)cc1)Nc1ccc2ccccc2n1	9	25	x	x
Cc1nn(Cc2c(Cl)cccc2Cl)c(C)c1NC(=O)c1cc(C(C)C)on1	-4	-9	x	x
C=CCOc1ccc(C(=O)Nc2ccccc2C(=O)NCc2cccnc2)cc1	-2	-7	-24%[46.1 µM]	u
CCCOc1cccc(-c2cc(C(=O)N/N=C/c3cccnc3)c3ccccc3n2)c1	30*	76*	u	u
Cc1cc(NC(=O)c2ccc3c(c2)C(=O)N(C)C3=O)no1	3	-1	7%	2%
Cn1c(=NC(=O)c2ccccc2[N+](=O)[O-])sc2cccc(F)c21	63*	162*	x	x
CCC(=O)NC(=S)Nc1ccc(Cl)cn1	26	5	u	18%
O=C(NCCN1CCOCC1)/C(=C\c1ccc(Br)cc1)NC(=O)c1cccs1	-3	-2	-10%	-1%
C/C(=N\Nc1nc2c(s1)CCCC2)c1ccccc1	43*	143*	u	u
O=C(NNC(=S)Nc1ccc(Cl)cc1)c1ccccc1	27*	57*	x	x
Clc1ccc(-c2ccc(CN3CCCCC3)o2)cc1	25*	39*	x	x
COc1ccc(-c2nnc(SCc3c(C)noc3C)o2)cc1	27*	68*	12%[46.1 µM]	x
CCCOc1cccc(C(=O)Nc2cc(-c3ccccc3)no2)c1	x	x	u	22%[46.1 µM]
N/C(=N\OC(=O)c1ccccc1)c1ccn[nH]1	25*	49*	u	u
Cc1ccc(-c2nc(C#N)c(NCC3CCCO3)o2)cc1 (centres undefined)	25*	82*	1%[46.1 µM]	x
Nc1ncnc(N2CCOCC2)n1	x	x	u	19%
CCc1sc(C(=O)NCc2ccco2)cc1Br	19*	x	x	x
O=C(COc1ccccc1)N/N=C/c1ccc([N+](=O)[O-])o1	11*	9	x	x
CSCC(=O)N1CCc2ccc(NC(=O)c3ccccc3Cl)cc2C1	28*	x	u	11%[46.1 µM]
O=[N+]([O-])c1cc(Cl)cc2c1nc(NCCO)c1ccccc12	1	-10	u	-9%[46.1 µM]
COC(=O)c1ccccc1-c1ccc(C=O)o1	-3	-8	6%[46.1 µM]	4%[46.1 µM]
COc1cc(/C=N/NC(=O)c2ccncc2)ccc1OC(C)=O	-2	-11	x	x
SMILES	Cycloheximide cs	Shiga inhibitor	Marburg entry inh	Lassa entry inh
Cc1nc(N/N=C/c2ccccn2)sc1C	7	0	1.3µM*	1.8µM*
COc1ccc(N=Cc2c(O)n(Cc3ccccc3)c(=S)[nH]c2=O)c(OC)c1	17*	29*	6%	14%
COc1ccc(NC(=O)Cn2c(=O)n(-c3ccc(C)cc3)c(=O)c3c2c2cc(C)ccc2n3C)cc1	x	x	x	24%[46.1 µM]
CCc1ccc2nc(N(Cc3cccnc3)C(=O)c3cccs3)sc2c1	x	x	x	-3%[46.1 µM]
CC1CCN(CCc2nc3cc(NC(=O)Nc4ccccc4)ccc3n2C)CC1	35*	111*	u	2%
CN(c1ccc(C(=O)NCCSC(C)(C)C)cc1)S(C)(=O)=O	37*	140*	u	u
Cc1oc(-c2cccc(Cl)c2)nc1Cn1c(SCc2ccc(F)cc2)nc2cccnc21	x	x	x	17%[46.1 µM]
NS(=O)(=O)c1ccc(N=Nc2c(O)[nH]c3ccc(C(=O)NCCCn4ccnc4)cc23)cc1	x	x	x	3.1µM*
N/C(=N\OC(=O)c1ccc(Cl)cc1Cl)c1ccncc1	30*	82*	x	x
CCOC(=O)COc1ccc2c(c1)c(C(C)=O)c(C)n2-c1ccc(OC)cc1	63	145*	-6%	u
O=C(/C=C/c1ccc(O)c([N+](=O)[O-])c1)c1ccc2ccccc2c1	-3	6	-1%[46.1 µM]	15%[46.1 µM]

Assay outcomes as filed in PubChem BioAssay.
